# Assay results as given in publication PMC7862700, “An all-to-all approach to the identification of sequence-specific readers for epigenetic DNA modifications on cytosine”.
# Biological target: T1, ELK4 (Homo sapiens, UniProt P28324-2 1-405)
# T1 sequence: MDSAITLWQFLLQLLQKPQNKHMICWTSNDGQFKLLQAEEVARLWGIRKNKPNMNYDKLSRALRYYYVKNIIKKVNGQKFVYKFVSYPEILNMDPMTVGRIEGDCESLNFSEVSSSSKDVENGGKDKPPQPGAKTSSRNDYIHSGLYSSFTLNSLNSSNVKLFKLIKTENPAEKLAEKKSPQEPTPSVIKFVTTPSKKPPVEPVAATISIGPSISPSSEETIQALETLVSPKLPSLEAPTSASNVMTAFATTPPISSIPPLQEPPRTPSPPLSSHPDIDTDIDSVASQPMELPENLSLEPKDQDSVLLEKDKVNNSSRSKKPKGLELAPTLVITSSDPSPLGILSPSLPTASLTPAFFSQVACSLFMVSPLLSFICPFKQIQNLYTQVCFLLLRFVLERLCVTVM
# Assay: DAPPL (digital affinity profiling via proximity ligation, sequencing); 10 mM Tris-HCl pH 7.5, 50 mM NaCl, 1 mM DTT, 4% glycerol, room temperature, 30 min; GST-TFs on glutathione beads, 16-mer random dsDNA library, 0.1% formaldehyde crosslink after washing; high values mean tight binding
# Conditions: protein: recombinant; tags: N-terminal GST; dsDNA, one strand shown
# Outline: (§1)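 Sequencing on an Illumina NextSeq500 followed washing, crosslinking with 0.1% formaldehyde, proximity ligation (BsaI/T4 ligase, 1 h, 37 °C) and PCR amplification of pools that had been incubated for 30 min at room temperature with 200 nmole of a random double-stranded 16-mer DNA library in Tris/NaCl/DTT/glycerol buffer. Each pool held DNA-barcoded human transcription factors, expressed in yeast as GST fusions and captured on glutathione beads, plus a tag-only sample. Binding signal is a hexamer's read frequency for a factor divided by its frequency in the tag-only sample.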
row,Sequence,binding signal
1,AATTCT,"1.29 fold enrichment (6-mer frequency, TF over GST control)"
2,TTCATC,"1.27 fold enrichment (6-mer frequency, TF over GST control)"
3,AGCTCA,"1.27 fold enrichment (6-mer frequency, TF over GST control)"
4,TAATCG,"1.1 fold enrichment (6-mer frequency, TF over GST control)"
5,ATTGCT,"1.16 fold enrichment (6-mer frequency, TF over GST control)"
6,CTCCCT,"1.41 fold enrichment (6-mer frequency, TF over GST control)"
7,CGACCT,"1.56 fold enrichment (6-mer frequency, TF over GST control)"
8,CTCATC,"1.32 fold enrichment (6-mer frequency, TF over GST control)"
9,TGACAA,"1.2 fold enrichment (6-mer frequency, TF over GST control)"
10,CCTGAA,"1.41 fold enrichment (6-mer frequency, TF over GST control)"
11,TTTACG,"1.29 fold enrichment (6-mer frequency, TF over GST control)"
12,ATTAGC,"1.14 fold enrichment (6-mer frequency, TF over GST control)"
13,CGAGCA,"1.17 fold enrichment (6-mer frequency, TF over GST control)"
14,CCTATT,"1.37 fold enrichment (6-mer frequency, TF over GST control)"
15,ATTCCC,"1.24 fold enrichment (6-mer frequency, TF over GST control)"
16,GCTGCT,"1.36 fold enrichment (6-mer frequency, TF over GST control)"
17,TTGTAG,"1.31 fold enrichment (6-mer frequency, TF over GST control)"
18,CTTTCA,"1.54 fold enrichment (6-mer frequency, TF over GST control)"
19,AAATTA,"1.28 fold enrichment (6-mer frequency, TF over GST control)"
20,TATGCC,"1.17 fold enrichment (6-mer frequency, TF over GST control)"

# Biological target: T2, ETV2 (Homo sapiens, UniProt O00321 1-342)
# T2 sequence: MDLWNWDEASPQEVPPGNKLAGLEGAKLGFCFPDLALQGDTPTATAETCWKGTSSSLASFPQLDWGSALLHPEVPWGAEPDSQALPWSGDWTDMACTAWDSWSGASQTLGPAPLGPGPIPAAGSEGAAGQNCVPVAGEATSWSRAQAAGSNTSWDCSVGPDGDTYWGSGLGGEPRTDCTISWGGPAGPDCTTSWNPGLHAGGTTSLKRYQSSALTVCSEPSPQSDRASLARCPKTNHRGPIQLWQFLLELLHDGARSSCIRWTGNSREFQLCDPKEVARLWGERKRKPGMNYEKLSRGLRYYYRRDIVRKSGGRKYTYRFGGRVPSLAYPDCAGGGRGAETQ
# Assay: as above
# Conditions: protein: recombinant; tags: N-terminal GST; dsDNA, one strand shown
# Outline: as §1
row,Sequence,binding signal
1,AATGAA,"1.08 fold enrichment (6-mer frequency, TF over GST control)"
2,CTCGTA,"1.44 fold enrichment (6-mer frequency, TF over GST control)"
3,CCGACT,"1.46 fold enrichment (6-mer frequency, TF over GST control)"
4,TTGCTG,"1.42 fold enrichment (6-mer frequency, TF over GST control)"
5,CACCTT,"1.25 fold enrichment (6-mer frequency, TF over GST control)"
6,TCGAAT,"1.03 fold enrichment (6-mer frequency, TF over GST control)"
7,ATAGTT,"1.14 fold enrichment (6-mer frequency, TF over GST control)"
8,ATCCCG,"1.28 fold enrichment (6-mer frequency, TF over GST control)"
9,CTTTAC,"1.41 fold enrichment (6-mer frequency, TF over GST control)"
10,TAATCC,"1.2 fold enrichment (6-mer frequency, TF over GST control)"
11,CGGCTT,"1.27 fold enrichment (6-mer frequency, TF over GST control)"
12,AATCAT,"1.21 fold enrichment (6-mer frequency, TF over GST control)"
13,TTAAAT,"1.25 fold enrichment (6-mer frequency, TF over GST control)"
14,TTACTG,"1.12 fold enrichment (6-mer frequency, TF over GST control)"
15,GGATTT,"1.27 fold enrichment (6-mer frequency, TF over GST control)"
16,CTACAA,"1.18 fold enrichment (6-mer frequency, TF over GST control)"
17,ATCTAC,"1.29 fold enrichment (6-mer frequency, TF over GST control)"
18,ATCCAA,"1.09 fold enrichment (6-mer frequency, TF over GST control)"
19,GACCTA,"1.26 fold enrichment (6-mer frequency, TF over GST control)"
20,ATTACG,"1.17 fold enrichment (6-mer frequency, TF over GST control)"

row,Sequence,binding signal
1,AATTCT,"1.4 fold enrichment (6-mer frequency, TF over GST control)"
2,TTCATC,"1.25 fold enrichment (6-mer frequency, TF over GST control)"
3,AGCTCA,"1.25 fold enrichment (6-mer frequency, TF over GST control)"
4,TAATCG,"1.04 fold enrichment (6-mer frequency, TF over GST control)"
5,ATTGCT,"1.22 fold enrichment (6-mer frequency, TF over GST control)"
6,CTCCCT,"1.51 fold enrichment (6-mer frequency, TF over GST control)"
7,CGACCT,"1.73 fold enrichment (6-mer frequency, TF over GST control)"
8,CTCATC,"1.45 fold enrichment (6-mer frequency, TF over GST control)"
9,TGACAA,"1.14 fold enrichment (6-mer frequency, TF over GST control)"
10,CCTGAA,"1.47 fold enrichment (6-mer frequency, TF over GST control)"
11,TTTACG,"1.33 fold enrichment (6-mer frequency, TF over GST control)"
12,ATTAGC,"1.13 fold enrichment (6-mer frequency, TF over GST control)"
13,CGAGCA,"1.34 fold enrichment (6-mer frequency, TF over GST control)"
14,CCTATT,"1.46 fold enrichment (6-mer frequency, TF over GST control)"
15,ATTCCC,"1.42 fold enrichment (6-mer frequency, TF over GST control)"
16,GCTGCT,"1.25 fold enrichment (6-mer frequency, TF over GST control)"
17,TTGTAG,"1.15 fold enrichment (6-mer frequency, TF over GST control)"
18,CTTTCA,"1.42 fold enrichment (6-mer frequency, TF over GST control)"
19,AAATTA,"1.4 fold enrichment (6-mer frequency, TF over GST control)"
20,TATGCC,"1.05 fold enrichment (6-mer frequency, TF over GST control)"

# Biological target: T3, ELF3 (Homo sapiens, UniProt P78545 1-371)
# T3 sequence: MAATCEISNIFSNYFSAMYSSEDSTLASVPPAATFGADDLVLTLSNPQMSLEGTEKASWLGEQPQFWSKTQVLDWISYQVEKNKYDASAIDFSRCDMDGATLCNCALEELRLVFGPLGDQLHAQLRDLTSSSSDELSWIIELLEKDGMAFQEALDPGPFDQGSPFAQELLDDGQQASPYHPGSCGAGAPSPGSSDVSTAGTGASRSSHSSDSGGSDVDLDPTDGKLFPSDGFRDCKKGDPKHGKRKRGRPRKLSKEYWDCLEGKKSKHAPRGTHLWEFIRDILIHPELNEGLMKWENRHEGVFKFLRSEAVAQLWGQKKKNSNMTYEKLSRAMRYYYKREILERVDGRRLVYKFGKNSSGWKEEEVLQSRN
# Assay: as above
# Conditions: protein: recombinant; tags: N-terminal GST; dsDNA, one strand shown
# Outline: as §1
row,Sequence,binding signal
1,AATGAA,"1.24 fold enrichment (6-mer frequency, TF over GST control)"
2,CTCGTA,"1.39 fold enrichment (6-mer frequency, TF over GST control)"
3,CCGACT,"1.55 fold enrichment (6-mer frequency, TF over GST control)"
4,TTGCTG,"1.33 fold enrichment (6-mer frequency, TF over GST control)"
5,CACCTT,"1.26 fold enrichment (6-mer frequency, TF over GST control)"
6,TCGAAT,"1.11 fold enrichment (6-mer frequency, TF over GST control)"
7,ATAGTT,"1.29 fold enrichment (6-mer frequency, TF over GST control)"
8,ATCCCG,"1.37 fold enrichment (6-mer frequency, TF over GST control)"
9,CTTTAC,"1.44 fold enrichment (6-mer frequency, TF over GST control)"
10,TAATCC,"1.22 fold enrichment (6-mer frequency, TF over GST control)"
11,CGGCTT,"1.15 fold enrichment (6-mer frequency, TF over GST control)"
12,AATCAT,"1.17 fold enrichment (6-mer frequency, TF over GST control)"
13,TTAAAT,"1.22 fold enrichment (6-mer frequency, TF over GST control)"
14,TTACTG,"1.21 fold enrichment (6-mer frequency, TF over GST control)"
15,GGATTT,"1.15 fold enrichment (6-mer frequency, TF over GST control)"
16,CTACAA,"1.03 fold enrichment (6-mer frequency, TF over GST control)"
17,ATCTAC,"1.33 fold enrichment (6-mer frequency, TF over GST control)"
18,ATCCAA,"1.28 fold enrichment (6-mer frequency, TF over GST control)"
19,GACCTA,"1.06 fold enrichment (6-mer frequency, TF over GST control)"
20,ATTACG,"1.14 fold enrichment (6-mer frequency, TF over GST control)"

row,Sequence,binding signal
1,AATTCT,"1.25 fold enrichment (6-mer frequency, TF over GST control)"
2,TTCATC,"1.3 fold enrichment (6-mer frequency, TF over GST control)"
3,AGCTCA,"1.11 fold enrichment (6-mer frequency, TF over GST control)"
4,TAATCG,"1.07 fold enrichment (6-mer frequency, TF over GST control)"
5,ATTGCT,"1.28 fold enrichment (6-mer frequency, TF over GST control)"
6,CTCCCT,"1.48 fold enrichment (6-mer frequency, TF over GST control)"
7,CGACCT,"1.45 fold enrichment (6-mer frequency, TF over GST control)"
8,CTCATC,"1.49 fold enrichment (6-mer frequency, TF over GST control)"
9,TGACAA,"1.3 fold enrichment (6-mer frequency, TF over GST control)"
10,CCTGAA,"1.21 fold enrichment (6-mer frequency, TF over GST control)"
11,TTTACG,"1.28 fold enrichment (6-mer frequency, TF over GST control)"
12,ATTAGC,"1.14 fold enrichment (6-mer frequency, TF over GST control)"
13,CGAGCA,"1.29 fold enrichment (6-mer frequency, TF over GST control)"
14,CCTATT,"1.54 fold enrichment (6-mer frequency, TF over GST control)"
15,ATTCCC,"1.35 fold enrichment (6-mer frequency, TF over GST control)"
16,GCTGCT,"1.37 fold enrichment (6-mer frequency, TF over GST control)"
17,TTGTAG,"1.03 fold enrichment (6-mer frequency, TF over GST control)"
18,CTTTCA,"1.18 fold enrichment (6-mer frequency, TF over GST control)"
19,AAATTA,"1.31 fold enrichment (6-mer frequency, TF over GST control)"
20,TATGCC,"1.01 fold enrichment (6-mer frequency, TF over GST control)"
